This passage reports inhibition results from ChEMBL document CHEMBL1961873, “Compounds: GSK PKIS; Assays: Nanosyn kinase panel” (2012).

Test [1] deals with T1, Serine/threonine-protein kinase TBK1 (Homo sapiens) (UniProt Q9UHD2).
T1 sequence (whole entry): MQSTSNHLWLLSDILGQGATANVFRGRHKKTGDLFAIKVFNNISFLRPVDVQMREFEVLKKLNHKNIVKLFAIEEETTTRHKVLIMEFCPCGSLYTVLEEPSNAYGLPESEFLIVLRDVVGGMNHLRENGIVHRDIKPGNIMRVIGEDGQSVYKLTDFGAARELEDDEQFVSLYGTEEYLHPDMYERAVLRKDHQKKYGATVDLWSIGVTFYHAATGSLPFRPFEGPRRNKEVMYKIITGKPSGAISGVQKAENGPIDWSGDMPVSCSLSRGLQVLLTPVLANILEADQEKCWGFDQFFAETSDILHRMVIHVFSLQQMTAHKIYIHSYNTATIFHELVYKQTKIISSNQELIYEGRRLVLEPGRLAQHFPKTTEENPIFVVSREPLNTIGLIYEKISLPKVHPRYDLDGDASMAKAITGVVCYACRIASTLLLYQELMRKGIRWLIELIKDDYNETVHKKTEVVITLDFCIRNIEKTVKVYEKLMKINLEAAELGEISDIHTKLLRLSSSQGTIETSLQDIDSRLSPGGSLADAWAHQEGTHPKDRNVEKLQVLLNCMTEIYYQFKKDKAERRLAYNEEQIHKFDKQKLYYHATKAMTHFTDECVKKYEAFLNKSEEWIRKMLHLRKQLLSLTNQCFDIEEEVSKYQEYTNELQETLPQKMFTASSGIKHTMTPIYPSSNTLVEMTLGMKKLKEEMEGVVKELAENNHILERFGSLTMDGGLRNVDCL
Particulars: at 1 µM.

The target of test [2] is T2, Testis-specific serine/threonine-protein kinase 1 (Homo sapiens) (UniProt Q9BXA7).
T2 sequence (whole entry): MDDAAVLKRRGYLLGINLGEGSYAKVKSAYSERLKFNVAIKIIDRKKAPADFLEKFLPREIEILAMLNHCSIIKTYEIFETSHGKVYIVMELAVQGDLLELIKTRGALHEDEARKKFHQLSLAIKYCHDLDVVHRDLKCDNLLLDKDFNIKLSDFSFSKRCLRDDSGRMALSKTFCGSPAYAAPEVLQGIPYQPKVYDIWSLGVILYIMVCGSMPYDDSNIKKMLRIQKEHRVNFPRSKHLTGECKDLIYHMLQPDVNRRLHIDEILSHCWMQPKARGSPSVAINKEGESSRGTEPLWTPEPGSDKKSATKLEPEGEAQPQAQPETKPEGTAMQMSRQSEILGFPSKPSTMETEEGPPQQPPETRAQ
Particulars: at 0.1 µM.

Test [3] deals with T2, Testis-specific serine/threonine-protein kinase 1 (Homo sapiens). Particulars: at 1 µM.
In test [4] the target is T3, Testis-specific serine/threonine-protein kinase 2 (Homo sapiens) (UniProt Q96PF2).
T3 sequence (whole entry): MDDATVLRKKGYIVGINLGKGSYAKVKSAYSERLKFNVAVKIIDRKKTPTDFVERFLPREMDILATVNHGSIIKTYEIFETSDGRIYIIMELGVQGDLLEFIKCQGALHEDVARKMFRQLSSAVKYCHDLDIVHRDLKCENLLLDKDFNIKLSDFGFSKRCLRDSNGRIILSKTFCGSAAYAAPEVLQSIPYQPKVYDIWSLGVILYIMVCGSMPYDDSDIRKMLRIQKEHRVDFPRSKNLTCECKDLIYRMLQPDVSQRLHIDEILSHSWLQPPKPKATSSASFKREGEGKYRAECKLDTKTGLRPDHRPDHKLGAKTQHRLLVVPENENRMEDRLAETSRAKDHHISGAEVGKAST
To be noted: at 0.1 µM.

For test [5], the target named is T3, Testis-specific serine/threonine-protein kinase 2 (Homo sapiens). To be noted: at 1 µM.
The target in test [6] is Casein kinase I isoform alpha (Homo sapiens) (UniProt P48729). Particulars: at 0.1 µM.
Chain of Casein kinase I isoform alpha (Homo sapiens) (P48729 2-337 limits assumed): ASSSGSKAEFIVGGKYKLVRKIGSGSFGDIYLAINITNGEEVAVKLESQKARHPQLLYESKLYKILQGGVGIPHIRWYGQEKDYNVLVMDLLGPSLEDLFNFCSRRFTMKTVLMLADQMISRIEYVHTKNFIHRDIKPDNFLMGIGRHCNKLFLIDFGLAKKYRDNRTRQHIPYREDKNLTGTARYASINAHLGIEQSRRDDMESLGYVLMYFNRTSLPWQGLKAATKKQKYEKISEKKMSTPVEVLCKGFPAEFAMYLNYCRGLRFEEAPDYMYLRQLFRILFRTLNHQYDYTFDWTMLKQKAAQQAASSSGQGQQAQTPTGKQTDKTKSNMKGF
For test [7] the target is unchanged. Particulars: at 1 µM.
Test [8] addresses Casein kinase I isoform gamma-1 (Homo sapiens) (UniProt Q9HCP0). To be noted: at 0.1 µM.
Test [9] shares this target. Particulars: at 1 µM.
Test [10] has as its target Casein kinase I isoform gamma-2 (Homo sapiens) (UniProt P78368). Particulars: at 0.1 µM.
The target is the same in test [11]. Particulars: at 1 µM.
Test [12] deals with Casein kinase I isoform gamma-3 (Homo sapiens) (UniProt Q9Y6M4). Particulars: at 0.1 µM.
Chain of Casein kinase I isoform gamma-3 (Homo sapiens) (Q9Y6M4 whole entry, looked up, canonical isoform): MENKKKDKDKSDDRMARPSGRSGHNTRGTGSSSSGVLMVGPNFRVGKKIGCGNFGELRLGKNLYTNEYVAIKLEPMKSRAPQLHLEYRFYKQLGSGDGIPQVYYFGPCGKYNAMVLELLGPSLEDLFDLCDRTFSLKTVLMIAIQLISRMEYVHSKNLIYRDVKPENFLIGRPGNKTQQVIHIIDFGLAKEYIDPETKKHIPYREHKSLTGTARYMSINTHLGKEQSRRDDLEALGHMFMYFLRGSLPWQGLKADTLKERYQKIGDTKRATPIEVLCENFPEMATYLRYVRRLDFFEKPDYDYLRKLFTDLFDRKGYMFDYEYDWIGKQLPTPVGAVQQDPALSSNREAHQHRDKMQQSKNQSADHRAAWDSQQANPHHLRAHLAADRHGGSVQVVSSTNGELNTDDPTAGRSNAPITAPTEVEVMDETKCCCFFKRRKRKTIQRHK
The target is the same in test [13]. To be noted: at 1 µM.
The target in test [14] is Cyclin-dependent kinase 1 (Homo sapiens) (UniProt P06493). To be noted: at 0.1 µM.
Chain of Cyclin-dependent kinase 1 (Homo sapiens) (P06493 whole entry, looked up): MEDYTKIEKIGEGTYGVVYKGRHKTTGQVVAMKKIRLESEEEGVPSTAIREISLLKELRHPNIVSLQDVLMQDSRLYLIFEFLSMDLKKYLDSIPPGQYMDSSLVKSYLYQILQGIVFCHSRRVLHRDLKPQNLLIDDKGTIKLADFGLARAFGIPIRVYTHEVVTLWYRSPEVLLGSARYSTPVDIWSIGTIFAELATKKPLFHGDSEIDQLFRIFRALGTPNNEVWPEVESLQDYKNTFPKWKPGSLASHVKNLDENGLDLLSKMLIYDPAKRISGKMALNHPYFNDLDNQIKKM
For test [15] the target is unchanged. Particulars: at 1 µM.
In test [16] the target is Cyclin-dependent kinase 2 (Homo sapiens) (UniProt P24941). To be noted: at 0.1 µM.
Test [17] shares this target. To be noted: at 1 µM.
For test [18] the target is unchanged. Particulars: at 0.1 µM. The source holds these as a separate data set.
Test [19] has the same target. Particulars: at 1 µM. This is another data set of the same source.
In test [20] the target is CDK3/Cyclin E (Homo sapiens) (UniProt P24864+Q00526). Particulars: at 0.1 µM.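 Further: reported percentages are mean inhibition values.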
Chain of CDK3/Cyclin E (Homo sapiens) (P24864 whole entry, looked up): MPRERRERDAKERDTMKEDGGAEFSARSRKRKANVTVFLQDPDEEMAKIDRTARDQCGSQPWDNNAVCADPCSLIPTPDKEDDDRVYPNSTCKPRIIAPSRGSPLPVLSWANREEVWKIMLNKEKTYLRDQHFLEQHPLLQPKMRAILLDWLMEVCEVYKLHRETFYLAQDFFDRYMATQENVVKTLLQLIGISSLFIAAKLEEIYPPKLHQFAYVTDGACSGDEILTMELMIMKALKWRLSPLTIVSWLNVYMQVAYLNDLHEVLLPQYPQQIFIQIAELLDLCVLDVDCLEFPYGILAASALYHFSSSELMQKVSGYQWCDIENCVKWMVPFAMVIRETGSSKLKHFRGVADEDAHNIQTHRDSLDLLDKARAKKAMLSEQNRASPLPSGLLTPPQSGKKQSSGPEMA
Chain of CDK3/Cyclin E (Homo sapiens) (Q00526 whole entry, looked up): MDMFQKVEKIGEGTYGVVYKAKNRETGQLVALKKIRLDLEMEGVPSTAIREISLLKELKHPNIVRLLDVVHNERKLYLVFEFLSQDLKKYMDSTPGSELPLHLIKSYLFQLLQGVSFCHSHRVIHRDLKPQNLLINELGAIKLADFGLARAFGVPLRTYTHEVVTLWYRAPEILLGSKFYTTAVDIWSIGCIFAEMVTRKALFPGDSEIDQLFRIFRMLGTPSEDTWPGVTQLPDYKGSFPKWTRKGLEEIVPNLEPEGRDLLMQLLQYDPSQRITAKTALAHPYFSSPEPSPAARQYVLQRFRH

Chain of Casein kinase I isoform gamma-2 (Homo sapiens) (P78368 whole entry, looked up, canonical isoform): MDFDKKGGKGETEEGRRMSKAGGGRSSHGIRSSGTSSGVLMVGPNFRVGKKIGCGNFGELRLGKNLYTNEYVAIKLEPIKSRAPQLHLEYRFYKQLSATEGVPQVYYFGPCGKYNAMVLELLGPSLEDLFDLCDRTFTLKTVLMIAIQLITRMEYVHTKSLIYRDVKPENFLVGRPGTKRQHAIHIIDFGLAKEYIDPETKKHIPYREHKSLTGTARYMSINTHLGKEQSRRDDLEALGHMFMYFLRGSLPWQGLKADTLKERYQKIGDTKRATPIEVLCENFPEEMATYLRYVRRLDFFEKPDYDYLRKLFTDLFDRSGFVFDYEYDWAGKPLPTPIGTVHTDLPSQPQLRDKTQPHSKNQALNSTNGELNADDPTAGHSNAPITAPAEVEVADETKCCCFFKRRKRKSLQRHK
Chain of Casein kinase I isoform gamma-1 (Homo sapiens) (Q9HCP0 whole entry, looked up, canonical isoform): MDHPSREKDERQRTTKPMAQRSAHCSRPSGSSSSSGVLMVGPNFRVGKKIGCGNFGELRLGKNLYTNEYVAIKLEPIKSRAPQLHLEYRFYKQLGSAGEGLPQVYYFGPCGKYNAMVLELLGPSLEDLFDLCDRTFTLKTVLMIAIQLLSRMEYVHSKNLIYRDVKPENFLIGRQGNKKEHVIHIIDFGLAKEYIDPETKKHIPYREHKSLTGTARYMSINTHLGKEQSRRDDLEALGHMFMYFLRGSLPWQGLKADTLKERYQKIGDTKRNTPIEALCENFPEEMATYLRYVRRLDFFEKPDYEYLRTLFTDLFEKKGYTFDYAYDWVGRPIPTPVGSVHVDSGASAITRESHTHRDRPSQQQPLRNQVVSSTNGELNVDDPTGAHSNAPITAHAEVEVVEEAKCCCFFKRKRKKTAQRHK

`NC(=O)c1sc(-n2cnc3ccccc32)cc1OCc1ccccc1Br`: the inhibition in test [1] is 2.68%; in test [2] it was 3.19%; in test [3], 4.53%; in [4] it was 0.6%; in [5] it was 1.24%; in [6], 2.22%. Further, the inhibition is 7.23% in test [7]; 3.55% in test [8]; 5.15% in test [9]; 3.34% in test [10]; 5.04% in test [11]; 2.52% in [12]. Also, the inhibition in [13] turned out to be 3.56%; in [14] it was 4.32%; in test [15] it was 6.19%; in test [16] it was 7.43%; in test [17], 5.68%; in test [18] it was 4.88%. The inhibition was 8.08% in [19] and -2.25% in [20].

`COC(=O)c1ccc2c(c1)C(=Cc1cc(Br)c(O)c(Br)c1)C(=O)N2`: the inhibition in [1] was 6.58%; in test [2], 3.53%; in [3] it was 5.53%; in test [4], -0.06%; in test [5] it was 1.17%; in test [6], 1.76%. Also, the inhibition in test [7] worked out at 6.74%; in [8], 3.99%; in [9] it was 6.68%; in [10], 4.6%; in test [11] it was 6.12%; in test [12], 3.75%. In addition, the inhibition stood at 5.04% in test [13]; 1.54% in [14]; 2.24% in test [15]; 8.07% in [16]; 7.32% in test [17]; 2.47% in test [18]. Moreover, the inhibition in test [19] is 4.31%; in test [20], -5.06%.

Take `N#Cc1cccc(Nc2nccc(-c3cnn4ncccc34)n2)c1`: the inhibition in test [1] was 22.1%; in test [2], 6.69%; in test [3] it was 10.6%; in test [4] it was 2.43%; in test [5], 2.95%; in test [6] it was 28.9%. The inhibition in test [7] came to 69.8%; in test [8], 5.75%; in [9], 28.2%; in test [10], 6.38%; in test [11], 41.4%; in test [12], 8.75%. Besides, the inhibition came to 43% in [13]; 83.8% in test [14]; 89.2% in [15]; 89.8% in test [16]; 121% in test [17]; 82.3% in test [18]. Besides, the inhibition turned out to be 87.2% in test [19] and 76.7% in [20].

For the compound `COC(=O)c1cncc(/C=C/c2c(C)cc(O)cc2C)c1`, the inhibition in test [1] is 3.98%; in [2], 2.95%; in test [3] it was 5.68%; in [4] it was 0.9%; in test [5], 0.8%; in [6], 1.49%. Also, the inhibition was 4.06% in test [7]; 3.02% in test [8]; 4.65% in test [9]; 2.68% in test [10]; 3.31% in [11]; 2.67% in [12]. Besides, the inhibition in test [13] is 3.39%; in [14], 0.78%; in test [15], 3.13%; in test [16], 2.61%; in test [17], 4.42%; in [18], 3.33%. Besides, the inhibition is 5.75% in test [19] and 1.45% in test [20].

For `NS(=O)(=O)c1ccc(NC=C2C(=O)Nc3ccc4ncsc4c32)cc1`, the inhibition in [1] was found to be 65.6%; in test [2], 8.91%; in test [3], 33.5%; in test [4], 2.62%; in [5] it was 3.73%; in test [6], 4.2%. The inhibition worked out at 22.3% in test [7]; 5.22% in [8]; 18.2% in test [9]; 3.58% in test [10]; 19.5% in [11]; 6.11% in [12]. For the same compound, the inhibition in test [13] amounted to 26.3%; in test [14] it was 40.7%; in test [15] it was 69.5%; in [16], 89.1%; in [17] it was 109%; in test [18], 74.3%. For the same compound, the inhibition worked out at 76.7% in test [19] and 69.4% in test [20].

`CCn1c(-c2nonc2N)nc2c(C#CC(C)(C)O)nc(OCCNC)cc21`: the inhibition in [1] was found to be 8.57%; in test [2] it was 5.86%; in test [3], 18%; in test [4], 1.75%; in [5], 2.65%; in test [6] it was 3.87%. Besides, the inhibition in [7] came out at 8.13%; in test [8] it was 3.33%; in test [9], 4.48%; in test [10], 3.26%; in [11] it was 6.19%; in test [12] it was 2.99%. The inhibition in test [13] was determined as 1.61%; in test [14], 3.65%; in test [15], 2.4%; in [16], 3.96%; in [17] it was 3.53%; in [18] it was 2.75%. The inhibition in [19] is 5.28%; in test [20], -3.05%.

On to `CCS(=O)(=O)c1ccc(OC)c(Nc2nccc(N(C)c3ccc4c(C)n[nH]c4c3)n2)c1`, for which the inhibition in test [1] was 4.2%; in test [2] it was 4.59%; in test [3], 5.05%; in test [4], 1.98%; in test [5], 1.88%; in test [6], 2.29%. The inhibition in [7] came to 1.04%; in test [8] it was 4.4%; in [9] it was 4.99%; in test [10], 3.88%; in [11], 4.44%; in test [12] it was 3.36%. The inhibition in test [13] was 3.45%; in [14], 0.39%; in test [15] it was 1.28%; in test [16] it was 1.59%; in [17] it was 3.06%; in test [18], 2.45%. Also, the inhibition turned out to be 3.56% in [19] and 0.61% in [20].
